Pf growth 48h: inhibits P. falciparum growth in the first generation, 48 h; P. falciparum luciferase growth in erythrocytes, 48 h; Potency, µM (titrated, usually from 28.7 µM), actives largely listed as inhibitors; 310,000 tested, 5.9% active; AID 504832
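Parasite viability was followed by luminescence of a genomically integrated firefly luciferase. Cultures held 0.1% parasitemia at 2% hematocrit (final), incubated under 5% CO2 at 37 C.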
Sm TGR block: inhibitors of Schistosoma mansoni thioredoxin glutathione reductase | purified TGR, DTNB reduction, TNB absorbance 405 nm | Potency, µM (doses to about 114 µM), actives largely listed as inhibitors | 360,000 tested, 3% active; also: nearly all actives have a fitted effect of over 60% in size
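TGR 20 nM + NADPH 100 uM (dispensed conc.), cpd preinc 15 min RT; start with NADPH (500 uM addition) then DTNB (15 mM addition). Kinetic TNB absorbance, 405 nm filter. Four-parameter Hill fit across titration.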
Pf growth 96h: P. falciparum growth inhibition at 96 hour, primary screen for plastid delayed-death inhibitors; P. falciparum luciferase reporter growth, 96 h; Potency, µM (highest dose often 28.7 µM), actives largely listed as inhibitors; 320,000 tested, 6.9% active; AID 504834
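Parasite growth measured via integrated firefly luciferase reporter in P. falciparum. Infected erythrocytes at 2% hematocrit, 0.05% parasitemia final were treated 96 hours at 37 C under 5% CO2, and luminescence was read.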
SARS PLP yeast: blocks SARS-CoV papain-like protease in a yeast assay; S. cerevisiae expressing SARS-CoV PLpro, growth rescue; AID 485353; Potency, µM (top dose mostly 32.9 µM), hits mostly activators; 330,000 tested, 0.19% active; calls by dose curve; also: nearly all actives have a fitted effect of over 55% in size
Hits are given with their value; – = inactive; ? = inconclusive; · = no result shown; ! = repeats disagree; [ ] = another dose, or the depositor's remark. Most compounds without a hit are left out; they make up all but 12% or so of the library. Unless noted, calls follow the shape of the dose curve; as a rule, active = well fitted curve in the direction sought with a large enough effect; inconclusive = small, poorly fitted or top-dose-only effect, or another doubt; inactive = no such curve, though single readings can be large; an effect the other way counts as inactive or inconclusive.

SMILES	Pf growth 48h	Sm TGR block	Pf growth 96h	SARS PLP yeast
CCC1=C(OC(=O)N(CC)CC)N2C(=O)OC(=NCC3CC3)[C@]2(C)[C@H]2C1=CC[C@H]1C(=O)NC(=O)[C@H]12	?	–	?	–
CN(CC(=O)NC(=O)NCc1ccccc1)CC(=O)Nc1ccc(Cl)c(Cl)c1	?	–	?	–
Cc1nn(-c2cccc(Cl)c2)c(Cl)c1/C=N/NC(=O)c1cccs1	10µM	–	?	–
O=C1CC(NNc2ccccc2)C(=O)N1c1ccc(N2CCCCC2)cc1 (centres undefined)	–	45µM	–[1.15 µM]	–
O=C(/C=C/Nc1ccc(F)c(Cl)c1)c1ccccc1	–	–	–	–
COc1ccc(CNC(=O)c2ccc3c(=O)n(CCCN4CCCC4=O)c(=S)[nH]c3c2)cc1	?	–	4.15µM	–
CCOc1cccc(CNc2ccc(O)cc2)c1OCc1ccccc1Cl	?	44.7µM!	?	–
O=C(Nc1nc(-c2ccc(S(=O)(=O)N3CCOCC3)cc2)cs1)c1ccccc1	8.28µM	–	8.28µM	–
CCCN1C(=O)c2ccccc2NC1c1ccc(Cl)c(Cl)c1 (centres undefined)	?	–	9.28µM	–
CC(C)CC(c1nnnn1CCc1ccccc1)N1CCN(C(=O)c2ccco2)CC1 (centres undefined)	?	–	?	–
CN(C)S(=O)(=O)c1cc(C(=O)NCCCn2ccc3ccccc32)ccc1Cl	·	–[11.4 µM]	4.15µM	–
Cc1[nH]c2ccc(F)cc2c1CCN(Cc1cccnc1)C(=S)Nc1ccc(F)cc1	4.1µM	–	7.4µM	–
Cc1ccc(NC(=O)Cn2c(-c3cncs3)nc3ccccc32)c(Br)c1	·	–	·	·
CCN1CCN(S(=O)(=O)c2ccc(Cl)c(C(=O)N(CC)CC(=O)Nc3ccc(OC)cc3)c2)CC1	–	–	13µM	–
Cc1cc(C)c2c(c1)NC(C(=O)O)C1CC=CC21 (centres undefined)	–	0.631µM	–	–
Cc1nc(NC(=O)c2ccccc2)sc1-c1csc(NCc2ccccc2)n1	?	–	·	–
COc1ccc(NC(=O)c2oc3ccccc3c2NC(=O)Cc2ccc(F)cc2)c(OC)c1	·	–	·	·
Cc1ccc(CN(C)C(=O)CN2C(=O)NC(c3ccccc3)(c3ccccc3)C2=O)c(C)c1	13µM	–	?	–
COc1cc(/C=N/NC(=O)c2ccncc2)ccc1OC(C)=O	–	–	?	–
O=C(COc1ccccc1[N+](=O)[O-])N(Cc1ccco1)c1ccccn1	·	–	·	·
Cc1nn(C)cc1C(=O)Nc1ccc2c(c1)OCCO2	–	–	–	–
COc1cccc(/C=N/n2cnc3cc(C)c(C)cc32)c1OC	–	–	–	–
COC(=O)CC1(C(=O)OC)Oc2ccc(Br)cc2C(=O)N1c1cccc(Cl)c1Cl (centres undefined)	?	–	13.1µM	–
COc1ccccc1CNC(=O)/C=C/c1ccc(S(=O)(=O)N2CCOCC2)cc1	?	–	4.7µM	–
Cc1cc(NC(=O)COC(=O)c2cnccn2)ccc1Br	·	·	·	–
SMILES	Pf growth 48h	Sm TGR block	Pf growth 96h	SARS PLP yeast
O=C(CN1CCOCC1)NCc1cc([N+](=O)[O-])ccc1O	–	–	?	–
Cc1cccnc1NC(=S)NC(=O)c1oc2ccccc2c1C	–	–	–	–
O=C(NCCN1CCCC1)c1ccc2c(c1)N(Cc1ccccc1)C(=O)c1ccccc1S2(=O)=O	8.3µM	–	–	–
COc1ccc(NC(=O)c2c(C)noc2-c2snnc2C)cc1	13µM	–	2.9µM	–
COc1ccc(CCNC(=O)C(=O)c2c(C)[nH]c3ccccc23)cc1	–	–	?	–
CC(=O)c1cccc(NC(=O)COC(=O)c2ccc(S(C)(=O)=O)c([N+](=O)[O-])c2)c1	?	3.2µM	?	–
COc1cccc(NC(=O)C2CCN(S(=O)(=O)c3ccc4c(c3)NC(=O)C(C)S4)CC2)c1 (centres undefined)	?	–	–	–
Cc1ccc(Nc2nc(N)c3ccccc3n2)cc1Cl	?	–	–	–
CCOc1ccccc1NC(=O)CN1CCC(NC(=O)Nc2ccccc2)CC1	?	–	–	–
COc1ccccc1CNC(=O)c1ccc2c(=O)n(CCCN3CCCC3=O)c(=S)[nH]c2c1	?	–	14.7µM	–
NC(=O)[C@H]1CC2(CC(c3cccc(NC(=O)CC(c4ccccc4)c4ccccc4)c3)=NO2)CN1C(=O)CC(c1ccccc1)c1ccccc1 (some centres undefined)	12µM	–	?	–
COc1ccc(C(CNC(=O)c2ccc(-c3nc4ccccc4s3)o2)N2CCCC2)cc1 (centres undefined)	7.4µM	–	10µM	–
COc1cccc(NC(=O)Nc2cc(C(=O)O)ccc2N2CC3CC(C2)c2cccc(=O)n2C3)c1 (centres undefined)	–	–	1.47µM	–
O=C(Nc1ccc(S(=O)(=O)N2CCCC2)cc1)c1ccccc1	–	–	–	–
COc1cc(/C=N\Nc2nncn2N)ccc1OC(C)=O	–	?	0.928µM	–
O=C(c1cccc(S(=O)(=O)N2CCOCC2)c1)N(Cc1ccco1)Cc1cccs1	?	–	?	–
Cc1ccc2oc(C(=O)N(Cc3sccc3C)C3CCS(=O)(=O)C3)c(C)c2c1 (centres undefined)	·	–	·	·
O=C(Cn1nnc(-c2ccc(F)cc2)n1)OCC(=O)c1ccccc1	–	10µM	–	–
NC(=O)c1cccc([N+](=O)[O-])c1	–	–	–	–
O=C(Cc1ccc([N+](=O)[O-])cc1)Nc1cc(C(F)(F)F)cc(C(F)(F)F)c1	–	–	15µM	–
COc1cc(C(C(=O)NCc2ccccc2)N(Cc2ccco2)C(=O)c2cnccn2)cc(OC)c1OC (centres undefined)	9.3µM	–	–	–
CC1CCN(CCCCOc2cccc(Br)c2)CC1	?	–	2.62µM	–
CCN1C(=S)N[C@@H](CCc2ccccc2)C(C(=O)OC)=C1C	?	–	9.28µM	–
CCOc1ccccc1N1CCN(C(=O)c2c(-c3ccccc3Cl)noc2C)CC1	9.28µM	–	–	–
CN(C)CCCN(C(=O)c1ccc2c(c1)CCCC2)c1nc2c(F)cccc2s1	9.3µM	?	?	–
SMILES	Pf growth 48h	Sm TGR block	Pf growth 96h	SARS PLP yeast
CCOC(=O)C1CCN(c2c(C(=O)c3ccc(OC)cc3)cnc3ccccc23)CC1	·	–	·	·
CC(C)Cn1c(N)c(C(=O)COC(=O)Cc2cccs2)c(=O)n(C)c1=O	–	–	–	–
O=C(OCC(=O)N1CCCCCC1)c1ccccc1Br	–	–	–	–
COC(=O)CC1(C(=O)OC)Oc2ccc(Br)cc2C(=O)N1c1ccc(Br)cc1Cl (centres undefined)	?	–	11.7µM	–
Cn1cnc(S(=O)(=O)N2CCC(C(=O)NCc3ccccc3Cl)CC2)c1	·	–	·	·
CCCCCn1c(=O)[nH]c2cc(C(=O)NCc3ccc(OC)cc3)ccc2c1=O	·	–	·	·
CCOC(=O)C1=CN(Cc2ccco2)S(=O)(=O)NC1CC (centres undefined)	·	·	·	–
O=S(=O)(c1cnc(Cl)c(Cl)c1)N1CCCc2ccccc21	–	?	–	–
Cc1cc(C)n(C(C)CC(=O)NCc2ccc(N(C)C)cc2)n1 (centres undefined)	·	–	·	·
Cc1ccc(CONC(=O)c2cccc([N+](=O)[O-])c2)cc1	–	–	–	–
